Assay outcomes: PubChem, National Center for Advancing Translational Sciences (NCATS)
An excerpt weighted towards active compounds, which were near 17% of everything screened.
HepG2 viability – qHTS for Inhibitors of TGF-b: Cytotox Counterscreen; HepG2 CAGA-GFP viability, ATP luminescence, 18 h; 410,000 compounds, 0.76% hits; AID 588856, 2011; Potency, µM (doses to about 46.1 µM), for the others: top-dose activity change, negative = cytotoxicity, usual class: cytotoxic
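HepG2 CAGA-GFP cells (1000/well, DMEM with 1% FBS) received compound, then TGF-beta at 500 pg/mL final, and were incubated 18 hours at 37 degrees C. Viability was read by CellTiter-Glo luminescence. Media-only wells were set as complete cell-killing and DMSO as no toxicity.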
TDP1 cell CPT – qHTS for Inhibitors of human tyrosyl-DNA phosphodiesterase 1 (TDP1): qHTS in cells in presence of CPT; AID 686979, 2013; Potency, µM (doses to about 46.2 µM), for the others: at the highest dose activity change, negative = growth inhibition, most hits filed as inhibitors; chicken DT40 Tdp1-/-;hTDP1 cells + 20 nM CPT, ATP luminescence, 48 h; 420,000 compounds, 12% hits; further: on the % scale 0 is the no-effect control and ±100 the full control effect; nearly all actives have a fitted effect of over 55% in size
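Chicken DT40 Tdp1-/- cells stably complemented with human TDP1 were seeded at 400 cells/well in medium containing 20 nM camptothecin, exposed to pin-transferred compounds, and grown at 37 °C for at least 48 hr. Viability was read as ATP luminescence.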
TGFb inhibitor – qHTS for Inhibitors of TGF-b | HepG2 CAGA-GFP TGF-b/SMAD3 reporter, GFP fluorescence, 18 h; TGF-beta stimulated, 500 pg/mL final | Potency, µM (top dose mostly 46.1 µM), inactives show at the top dose activity, negative = inhibition, usual class: inhibitors | 410,000 compounds, 1.2% hits | AID 588855, 2011; further: on the % scale 0 is the no-effect control and ±100 the full control effect; nearly all actives have a fitted effect of over 65% in size
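Per well, imaged GFP fluorescence of HEPG2 CAGA-GFP cells gives the signal; cells get compound, then TGF-beta (500 pg/mL final), 18 h at 37 degrees C; %Activity versus -TGF-beta and +DMSO controls.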
HT1080 IDH1KD tx – qHTS for induction of synthetic lethality in tumor cells producing 2HG: qHTS for the HT-1080-IDH1KD cell line. HT-1080 IDH1 knockdown viability, ATP luminescence, 48 h. Potency, µM (doses to about 46.1 µM), for inactives: at the top dose activity, negative = toxicity, hits mostly cytotoxic. 360,000 compounds, 2% hits;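 further: 0% = DMSO wells and -100% = cell-free medium wells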
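Cytotoxicity counter-line: IDH1KD HT-1080, 48 h, CellTiter-Glo. Curves classed by r2, magnitude and activity.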
DT40 TDP1 no CPT – qHTS for Inhibitors of human tyrosyl-DNA phosphodiesterase 1 (TDP1): qHTS in cells in absence of CPT; DT40 Tdp1-/- hTDP1 cells, no CPT, ATP luminescence, 48 h; Potency, µM (titrated, usually from 46.2 µM), inactives show top-dose activity change, negative = growth inhibition, usual class: inhibitors; 420,000 compounds, 15% hits; AID 686978, 2013; further: on the % scale 0 is the no-effect control and ±100 the full control effect; nearly all actives have a fitted effect of over 55% in size
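Stably hTDP1-transfected Tdp1-null chicken DT40 cells were treated with library compounds minus camptothecin and grown for at least 48 hr at 37 °C, after which cellular ATP was quantified by luminescence.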
HT1080NT lethal – qHTS for induction of synthetic lethality in tumor cells producing 2HG: qHTS for the HT-1080-NT fibrosarcoma cell line | HT-1080-NT fibrosarcoma viability, CellTiter-Glo ATP luminescence, 48 h | Potency, µM (top dose mostly 46.1 µM), for inactives: at the top dose activity, negative = less viability, usual class: cytotoxic | 360,000 compounds, 1.6% hits;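 further: NT is the 2HG producing partner of a matched IDH1 knockdown line; 0% = DMSO-treated cells and -100% = media-only wells without cells; nearly all actives have a fitted effect of over 55% in size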
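Read-out is CellTiter-Glo luminescence after 10 minutes at room temperature, following 48 hours' compound treatment of HT-1080-NT cells (750 cells/well, RPMI, 5% FBS, 37 degrees C).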
* = called active by the depositor; ? = inconclusive; . = no result shown. The call rests on the fitted dose curve; in most records, active means well fitted curve in the direction sought with a large enough effect; inconclusive means small, poorly fitted or top-dose-only effect, or another doubt; inactive means no such curve, though single readings can be large; an effect the other way counts as inactive or inconclusive. Potency means the concentration at half of the fitted maximal effect.

SMILES	HepG2 viability	TDP1 cell CPT	TGFb inhibitor	HT1080 IDH1KD tx	DT40 TDP1 no CPT	HT1080NT lethal
O=c1[nH]nc(-c2ccc(OCc3ccc(Cl)cc3Cl)cc2)o1	-2%	-4%	0%	19%	21%	14%
CCn1c(CCc2ccccc2)nc2ccccc21	1%	?	12%	5%	?	-3%
C[C@@H]1CC(=O)NN=C1c1ccc(NN=C(C#N)C#N)cc1	.	11µM*	.	.	9.4µM*	.
CCc1nc2ccc(C(=O)NCc3ccc4c(c3)OCO4)cn2c1N(C)Cc1cccs1	-19%	?	-10%	-29%	16µM*	-18%
NC1=NC[C@@H](CC2CCCCC2)N1CCc1cc(C(F)(F)F)cc(C(F)(F)F)c1	-93%	3.3µM*	?	?	3.7µM*	-1%
CCc1ccc(CNC(=O)C2CCN(S(=O)(=O)N3CCCCC3)CC2)cc1	-15%	?	0%	-10%	23µM*	-4%
CC1CCCN(c2nc3c(c(=O)[nH]c(=O)n3C)n2Cc2ccccc2Cl)C1 (stereo unspecified)	-23%	15µM*	?	0%	?	-13%
COc1cccc(Nc2sc(C(=O)c3ccc4c(c3)OCO4)c(N)c2S(=O)(=O)c2ccccc2)c1	6%	.	36%	.	.	.
Cc1cc(C)c2c(=O)n3c(nc2c1)C(C)NC(=O)c1cccnc1-3 (stereo unspecified)	-7%	12%	-3%	16%	-7%	17%
CCOc1ccc(S(=O)(=O)N(CC(=O)NCc2cccnc2)c2ccc(F)cc2)cc1	-12%	?	-8%	2%	18µM*	-11%
COc1ccc(Br)cc1CN1CCN(Cc2c[nH]c3ccccc23)CC1	-97%	4.6µM*	?	21µM*	7.3µM*	?
CCSc1ccc([C@@H]2[C@H]3C(=O)N(CC)C(=O)[C@H]3[C@]3(C(=O)OC)CCCCN23)cc1OC	-19%	?	?	16%	16µM*	-2%
NC(Cc1ccc(F)cc1)c1csc(Nc2ccc(C(=O)c3ccccc3)cc2)n1 (stereo unspecified)	13µM*	?	11µM*	15µM*	?	?
COc1ccc(CN=Cc2[nH]c3ccc(Br)c(Cl)c3c2O)cc1	-40%	?	-17%	10µM*	?	?
Cc1nc(Br)c(Br)n1Cc1ccccc1	-23%	?	-11%	?	21µM*	-5%
Cc1cccc2cc(C#N)c(NCCCNS(=O)(=O)c3ccc(Cl)cc3)nc12	-126%	18µM*	?	?	?	?
O=C1C(=O)N(Cc2cccs2)c2ccccc21	4%	4.6µM*	-4%	?	5.2µM*	2%
O=C(/C=C/c1ccccc1)c1ccc2c(c1)OCO2	-75%	18µM*	?	0%	?	-18%
CCc1ccc(CNC(=O)C(CC)n2ccc3cc(S(=O)(=O)N4CCCCC4)ccc32)cc1 (stereo unspecified)	-7%	?	-23%	.	23µM*	.
CCCC(=O)NC(c1ccc(N(C)C)cc1)c1c(O)ccc2ccccc12 (stereo unspecified)	10%	7%	-1%	-2%	8%	4%
COc1ccccc1Nc1cc(C(=O)NCc2cccnc2)c2ccccc2n1	12%	1%	12%	-21%	?	6%
O=C(C1CCCN(S(=O)(=O)c2ccc(Cl)cc2)C1)N(Cc1cccs1)C1CC1 (stereo unspecified)	0%	?	-9%	-10%	18µM*	3%
CC(=O)Nc1ccc(NC(=O)CN(C)S(=O)(=O)c2ccc3c(c2)CCC(=O)N3)cc1	2%	-1%	16%	9%	3%	2%
COc1ccc(C2(CNC(=O)c3cccc([N+](=O)[O-])c3)CCCCC2)cc1OC	-17%	16µM*	0%	-7%	10µM*	-4%
Cc1ccc(CNC(=O)CNC(=O)c2ccc(Br)o2)cc1	-2%	-17%	-4%	0%	2%	0%
SMILES	HepG2 viability	TDP1 cell CPT	TGFb inhibitor	HT1080 IDH1KD tx	DT40 TDP1 no CPT	HT1080NT lethal
O=C(c1cc(-c2ccc(Br)cc2)nc2ccccc12)N1CCC1	-73%	?	-2%	-2%	?	-9%
O=C(Cc1ccc(Cl)cc1)NNC(=S)NC(=O)c1cccnc1	0%	?	8%	-1%	-24%	12%
COc1ccc(CCN=C(N)NS(=O)(=O)c2ccccc2)cc1	-18%	?	?	5%	-25%	9%
CC(=O)N1CCc2cc(S(=O)(=O)CCC(=O)N(C)c3cc(C)ccc3C)ccc21	4%	-23%	0%	-4%	-7%	0%
COc1ccc(C=O)c2[nH]c3c(Cl)ncnc3c12	4%	-20%	9%	-2%	?	-1%
COc1ccc(CNC(=O)/C=C/c2ccc(S(=O)(=O)N3CCOCC3)cc2)cc1	0%	-16%	1%	2%	?	2%
CCC1CC=CC2C1C(=O)N(Cc1ccccc1)C2c1ccc(C(F)(F)F)cc1 (stereo unspecified)	-30%	.	?	.	.	.
COc1ccccc1NS(=O)(=O)c1cc(NC(C)=O)ccc1N1CCCCC1	2%	-19%	-7%	-4%	-6%	-3%
CC[C@@H]1CC=C[C@H]2[C@H]1C(=O)N(Cc1ccccc1)[C@H]2c1ccc(OC)c(Cl)c1	-31%	18µM*	?	?	13µM*	-28%
CCc1ccc(N2C(=O)CN(Cc3cccs3)C2=S)cc1	-24%	0%	4%	-28%	-1%	-4%
Cc1ccccc1-n1ncc(C(C)NS(=O)(=O)c2ccccc2Cl)c1C (stereo unspecified)	12%	?	-17%	3%	?	3%
O=C(Oc1ccc[nH]c1=O)C1CC1	-17%	-8%	-17%	?	-10%	?
